CSC inhib: cancer stem cell inhibition | cancer stem cell-like cells viability, luminescence | inhibition, % at 7.5 µM | hit rate 1.1% among 300,000; in the data active means inhibition above about 75%; inconclusive means no clear call, values can overlap the other calls; tested in HMLE shEcad cells
PP5 inh: blocks human protein phosphatase 5 activity; P53041; purified PP5c, OMFP substrate fluorescence; inhibition, % at 6.7 µM; hit rate 0.18% among 320,000; AID 1987;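 active means inhibition above the campaign's mean inhibition across all tested compounds plus 3 SD, cut at about 9.5% in these data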;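 further: 0% = DMSO only and 100% = 100 µM cantharidin control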
Target sequence (P53041 whole entry, looked up): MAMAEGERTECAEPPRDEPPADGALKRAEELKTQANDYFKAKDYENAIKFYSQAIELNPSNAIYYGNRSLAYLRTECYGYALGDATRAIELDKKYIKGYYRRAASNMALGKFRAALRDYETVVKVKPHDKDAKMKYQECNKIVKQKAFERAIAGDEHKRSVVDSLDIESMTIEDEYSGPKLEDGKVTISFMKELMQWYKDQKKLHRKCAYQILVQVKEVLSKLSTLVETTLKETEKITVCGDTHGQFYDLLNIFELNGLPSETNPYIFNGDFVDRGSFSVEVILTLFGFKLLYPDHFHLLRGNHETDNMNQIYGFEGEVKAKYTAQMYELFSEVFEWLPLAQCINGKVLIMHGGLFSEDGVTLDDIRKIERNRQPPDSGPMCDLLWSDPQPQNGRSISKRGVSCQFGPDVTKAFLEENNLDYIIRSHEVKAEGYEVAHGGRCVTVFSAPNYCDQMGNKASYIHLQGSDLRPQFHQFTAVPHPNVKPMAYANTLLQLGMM
SKKanGAS inh: SKKanGAS growth inhibition. S. pyogenes SKKanGAS, kanamycin growth, BacTiter-Glo, 6 h. inhibition, % at 7.5 µM. hit rate 1.3% among 300,000. AID 1662;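 active means mean replicate score, as percent of positive control median, at least 50; inconclusive means mean below 50 but one replicate at or above 50; inactive means mean and every replicate below 50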;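 further: strain carries kanamycin resistance gene driven by streptokinase promoter and grows in 40 µg/ml kanamycin; loss of luminescence reflects streptokinase promoter inhibition or plain growth inhibition; 0% = median of DMSO wells and 100% = positive control at its reference dose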
PP1 inh: counter-screen for PP5 inhibitors: inhibitors of human PP1-alpha. P62136. hit rate 0.9% among 320,000. inhibition, % at 6.7 µM. purified PP1alpha, OMFP fluorescence;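 active means inhibition above the mean inhibition of all tested compounds plus 3 SD, computed separately for each screening campaign, cut at about 15% in these data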
Beta cell apopt: blocks beta cell apoptosis | hit rate 0.8% among 300,000 | INS-1E cytokine-induced death, ATP luminescence, 48 h; percent of positive-control rescue, neutral wells zero | AID 435005 | protection from apoptosis, % (no concentration beside the values);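 active means Every replicate reaches about 75%, or at least half do and their mean reaches it too, limit read from the data; inconclusive means At least half of replicates reach the limit but their mean does not; inactive means Under half of replicates reach the limit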;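 further: 0% = cytokine-treated negative control wells and 100% = positive control rescue; higher means more ATP so stronger rescue from cytokine killing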
Starred values were filed as active, the others as inactive; ? = inconclusive; nt = not tested or not shown. Hits are enriched below; roughly 3.1% of the tested compounds scored in any of these assays.

SMILES	CSC inhib	PP5 inh	SKKanGAS inh	PP1 inh	Beta cell apopt
Cc1ccc(C(=O)Oc2ccc(N3C(=O)CCC3=O)c(C)c2)cc1	-10	-1	0	-3	4
O=C(N/N=C/c1ccc(O)c(O)c1)c1cccc(S(=O)(=O)N2CCCCC2)c1	10	-1	0	4	-1
CCN(CC(O)CON=C1c2ccccc2-c2ccccc21)S(=O)(=O)c1ccc(C)cc1 (stereo not given)	46	5	30	1	5
c1ccc(N2CCN(CC3CCCCC3)CC2)cc1	97*	nt	7	nt	139*
CCOc1ccccc1/C=N\Nc1cnn(Cc2ccccc2)c(=O)c1Cl	-3	5	35	16*	-2
CC(=O)OC[C@]12CC[C@H]3[C@@](C)(CC[C@H]4C(C)(C)CCC[C@]34C)[C@@H]1C[C@H](C1=CC(=O)O[C@H]1OC(C)=O)O2	107*	nt	nt	nt	10
COc1ccc(C(=O)N=C2SC3CS(=O)(=O)CC3N2c2ccc(C(C)=O)cc2)cc1 (stereo not given)	-13	3	4	0	2
COCCNC(=S)N(CCc1c(C)[nH]c2ccc(F)cc12)Cc1ccco1	17	5	0	-3	0
O=C(Nc1ccc(Cn2cccn2)cc1)c1ccc(COc2cccc(Br)c2)cc1	99*	3	16	6	-2
O=C(Nc1ccc(C(=O)N2CCCCC2)cc1)Nc1cccc(Cl)c1	37	3	-29	1	-6
Oc1ccccc1/C=N/Nc1ccccc1	69	5	-12	5	3
S=c1[nH]nc(-c2ccncc2)n1/N=C/c1cn(-c2ccccc2)nc1-c1ccccc1	42	0	51*	6	-20
Cc1ccc(NS(=O)(=O)c2cc3c4c(cccc4c2)C(=O)NC3=O)cc1C	79*	1	14	6	14
CC1CN(CCCCOc2cccc(Oc3ccccc3)c2)CC(C)O1 (stereo not given)	195*	1	0	2	-2
CC1CC(C)CN(CCCNC(=O)c2nn(C)c3c2CS(=O)(=O)c2ccccc2-3)C1 (stereo not given)	-13	-1	0	-3	-1
CC(C)NCC(O)Cn1c2c(c3ccccc31)CCc1c-2cnn1-c1ccccc1 (stereo not given)	14	-5	4	6	113*
COc1cc(/C=N/NC(=O)C23CC4CC(CC(C4)C2)C3)cc(Br)c1O	0	1	8	0	-3
c1ccc2c(C[C@@H]3CNCCN3CCC34CC5CC(CC(C5)C3)C4)cccc2c1	26	nt	nt	nt	4
Oc1ccc(/C=N/n2c3ccccc3c3ccccc32)cc1	49	2	71*	4	-2
CCOC(=O)C(=NC(C)(C)C)NNc1cc(Cl)ccc1Cl	28	0	78*	-1	-5
Cc1ccc2nc(-c3ccc(NC(=O)CSc4nc(N)cc(=O)[nH]4)cc3)sc2c1	20	-2	4	16*	-2
Cc1nn(-c2ccccc2)c2c1C(c1ccc(O)c(O)c1)N1C(=N2)C(Nc2ccccc2)=Nc2ccccc21 (stereo not given)	90*	0	88*	-1	15
O=C(NNC(=S)NC(=O)c1ccccc1[N+](=O)[O-])c1ccccc1	3	1	0	1	0
CCOC(=O)N1CCN(S(=O)(=O)c2ccc(C(=O)N(CCN(CC)CC)c3nc4ccc(C)cc4s3)cc2)CC1	-4	-2	2	-8	-5
CCN1CCN(c2ccc(S(=O)(=O)N3CCOCC3)cc2NC(=O)C(C)Oc2cccc(Cl)c2)CC1 (stereo not given)	-10	2	2	-2	0
SMILES	CSC inhib	PP5 inh	SKKanGAS inh	PP1 inh	Beta cell apopt
CCN(Cc1nc2cc(Cl)ccc2c(=O)[nH]1)C(=O)c1ccc(C)c(NC(=O)c2ccco2)c1	-5	1	nt	-1	2
Cn1c(=O)n(Cc2ccc(F)cc2)c(=O)c2c1nc1n2CCCN1C1CCCCC1	78*	1	11	1	11
Cc1ccc(CNC(=O)CCC(=O)Nc2nnc(C(C)C)s2)cc1	-6	1	12	-2	-5
COc1ccc(C(=O)NNC2=C(C(=O)C(F)(F)F)CCC2)cc1	10	2	5	-1	1
Cc1ccc(C)c(Cc2c(C)nc3c(C(=O)NCc4ccc5c(c4)OCO5)cnn3c2C)c1	78*	3	14	0	11
COc1cc(/C=C(/C(=O)c2cccs2)c2nc3ccccc3[nH]2)ccc1O	61	1	5	-4	83*
CC(C)OC(=O)c1cccnc1N1CCN(c2cccc(Cl)c2)CC1	10	3	60*	1	4
CCOC(=O)c1ccc(Nc2cc(C)nc(-c3ccccc3)n2)cc1	97*	6	0	5	7
COc1ccc(N2CCN(C(=O)C3CCN(S(=O)(=O)c4ccc5c(c4)oc(=O)n5C)CC3)CC2)cc1	3	-3	2	-1	3
COc1ccccc1N1CCN(S(=O)(=O)CCNC(=O)c2ccccc2Br)CC1	-18	0	2	-2	2
Cc1[nH]n(-c2ccccc2)c(=O)c1C(C[N+](=O)[O-])c1ccc(Br)cc1 (stereo not given)	35	2	9	1	nt
COC(=O)C1CCCCN1C(=O)c1cc(COc2cccc3cnccc23)on1 (stereo not given)	3	3	-10	-8	101*
N#CC1(NC(=O)COC(=O)c2cc(O)c3ccccc3c2O)CCCCC1	89*	1	8	-2	-2
CC(=O)c1c(C)[nH]c(C(=O)OCC(=O)Nc2ccc(Cl)cc2[N+](=O)[O-])c1C	-3	5	-12	2	113*
CCOC(=O)C(=O)Nc1nc(-c2ccccc2)c(-c2ccccc2)o1	-14	1	0	11	3
CCOc1cc(CN2CCCC(CNC(=O)c3ccc(F)cc3)C2)ccc1OC (stereo not given)	-5	1	-18	0	-7
C[C@@H]1CN([C@H](C)CO)C(=O)Cc2cc(NS(=O)(=O)c3ccc(Cl)cc3)ccc2O[C@H]1CN(C)Cc1ccc(C(F)(F)F)cc1	105*	nt	nt	nt	-8
COCCCNC(=O)Cn1nnc(-c2ccc(NC(=O)c3cccnc3)cc2)n1	-11	1	6	1	97*
O=C(COC(=O)c1ccc(O)cc1)NC1CCCCCC1	-6	-2	nt	-6	3
CCC(C)n1c(SCC(=O)NC2CCCC2)nc2ccccc2c1=O (stereo not given)	-7	-1	-3	-3	-7
CCOC(=O)c1c(O)cc(C)cc1Nc1ccccc1	-1	2	51*	0	0
O=C(O)c1ccc(CSc2nc(-c3ccc(Cl)cc3)cc(C(F)(F)F)n2)cc1	?	4	52*	17*	-2
CC(C(=O)N1CCCC1)N1CCN(S(=O)(=O)c2ccccc2)CC1 (stereo not given)	-4	nt	nt	nt	-2
Cc1cc(NC(=S)N(Cc2ccc(Br)cc2)Cc2ccc(C(=O)O)cc2)ccc1Cl	14	5	39	16*	-4
O=C(NCc1ccc(Cl)cc1)c1cccnc1	-9	0	-1	-2	20
COC1c2ccccc2C(=O)N1Cc1ccc(F)cc1 (stereo not given)	-6	0	6	-3	-13
Clc1ccc(C2C3=C(Nc4ncnn42)c2ccccc2CC3)cc1 (stereo not given)	-3	2	70*	0	-7
CCCC1=NN2C(=N)/C(=C\c3ccc(SCc4ccco4)o3)C(=O)N=C2S1	20	-3	8	43*	8
